The nature of assay [1]: ATG_CRE_CIS: Attagene CIS-FACTORIAL HepG2 Assay for human cAMP Responsive Element (CRE) binding protein 3 (AID 2282926). The conditions noted are these: HepG2 CRE cis-reporter, Attagene multiplexed mRNA; actives raise or lower the signal. The procedure, abridged:
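Assay format: transient reporter transfection of HepG2, 24 h treatment, total RNA isolation with DNase I step. Reporter abundance read by fluorescence after PCR and capillary separation; DMSO-normalised gain or loss fitting.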

In assay [2] the target is CCAAT/enhancer-binding protein beta (Homo sapiens) (UniProt P17676). The assay is described as follows: ATG_C_EBP_CIS: Attagene CIS-FACTORIAL HepG2 Assay for human CCAAT/Enhancer Binding Protein (C/EBP) beta (AID 2282927). The conditions noted are these: HepG2 Attagene cis-factorial transcription factor reporter; actives raise or lower the signal. The procedure, abridged: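 Transiently transfected HepG2 (MRTU library, endogenous TF-driven promoters); 24 h dosing; total RNA → oligo(dT) RT → PCR → 6-FAM primer extension → HpaI digest → CE; fit bidirectionally vs DMSO.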
Sequence of CCAAT/enhancer-binding protein beta (Homo sapiens) (P17676 whole entry, looked up): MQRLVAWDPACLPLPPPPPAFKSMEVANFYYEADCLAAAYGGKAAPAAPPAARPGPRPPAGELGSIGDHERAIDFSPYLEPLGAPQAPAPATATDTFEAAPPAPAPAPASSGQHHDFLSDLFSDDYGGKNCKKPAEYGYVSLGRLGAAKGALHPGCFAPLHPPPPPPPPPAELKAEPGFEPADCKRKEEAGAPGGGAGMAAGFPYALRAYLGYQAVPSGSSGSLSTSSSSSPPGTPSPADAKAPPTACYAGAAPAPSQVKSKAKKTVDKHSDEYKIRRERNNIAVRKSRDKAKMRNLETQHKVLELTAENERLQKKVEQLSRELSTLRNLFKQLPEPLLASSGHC

Assay [3] is described as follows: ATG_CMV_CIS: Attagene CIS-FACTORIAL HepG2 Assay for human CMV (Internal Marker) (AID 2282928).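 Further: endpoint acts as a background internal control marker rather than a target.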 The following applies: HepG2 CMV promoter reporter, transcription factor profiling; actives raise or lower the signal. An outline of the steps: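 Readout: fluorescent reporter cDNA fragments separated by capillary electrophoresis after RT-PCR and HpaI cut. Cells: HepG2 carrying transfected cis-promoter reporter constructs, dosed 24 h. Endpoint serves as background internal-marker control, fit bidirectionally versus DMSO.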

A short description of assay [4]: ATG_DR4_LXR_CIS: Attagene CIS-FACTORIAL HepG2 Assay for human Liver X Receptor (LXR), DR4 submotif (AID 2282929). The following applies: HepG2 Attagene DR4 cis-reporter, mRNA transcription; actives raise or lower the signal. The procedure, abridged:
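Fluorescence intensity of labelled reporter cDNA fragments, separated by capillary electrophoresis, gives the signal. HepG2 cells bearing cis-regulated reporter constructs were treated 24 h; activity fitted bidirectionally relative to DMSO negative control.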

Assay [5] has as its target Aryl hydrocarbon receptor (Homo sapiens) (UniProt P35869). The assay is described as follows: ATG_Ahr_CIS: Attagene CIS-FACTORIAL HepG2 Assay for human Aryl Hydrocarbon Receptor (Ahr) (AID 2282930). The following applies: HepG2 AhR cis-factorial reporter transcription; actives raise or lower the signal. The procedure, abridged: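 Read-out: reporter mRNA quantified by RT-PCR with fluorescent primer extension and capillary electrophoresis. Human HepG2 liver cells carried transfected cis-promoter reporter units and were exposed to chemical for 24 h; gain or loss fitted relative to DMSO.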

Assay [6] in a line: ATG_AP_1_CIS: Attagene CIS-FACTORIAL HepG2 Assay for human Activator Protein 1 (AP-1) (AID 2282931). The conditions noted are these: HepG2 Attagene cis-factorial AP-1 reporter mRNA; actives raise or lower the signal. An outline of the steps:
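Multiplexed HepG2 reporter assay, 24 h dosing. mRNA induction detected by RT-PCR plus capillary electrophoresis. Activity fitted in both directions against DMSO.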

Assay [7] is described as follows: ATG_AP_2_CIS: Attagene CIS-FACTORIAL HepG2 Assay for human Activator Protein 2 (AP-2) (AID 2282932). The following applies: HepG2 AP-2 cis-reporter, Attagene transcription factor profiling; actives raise or lower the signal. The procedure, abridged:
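Read-out: fluorescent reporter mRNA via RT-PCR and capillary electrophoresis, 24 h post-dose in transiently transfected HepG2. Endogenous factors drive cis-promoter reporters; gain or loss of signal fitted bidirectionally against DMSO.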

The nature of assay [8]: ATG_BRE_CIS: Attagene CIS-FACTORIAL HepG2 Assay for human Bone Morphogenetic Protein (BMP) Response Element (BRE) (AID 2282933). The conditions noted are these: HepG2 BMP response element reporter, Attagene transcription factor profiling; actives raise or lower the signal. An outline of the steps:
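Transient MRTU transfection of human HepG2 liver cells; 24 h compound treatment; total RNA isolated, reverse-transcribed, PCR-amplified, 6-FAM labelled, HpaI-cut, capillary electrophoresis. DMSO = negative control/baseline, bidirectional fit.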

The target in assay [9] is Retinoic acid receptor alpha (Homo sapiens) (UniProt P10276). Description: ATG_DR5_RAR_CIS: Attagene CIS-FACTORIAL HepG2 Assay for human Retinoic Acid Receptor Alpha (RARE), DR5 submotif (AID 2282934).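 On AC50: reporter responds to endogenous RAR alpha beta and gamma in HepG2 not RARA alone.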 The conditions noted are these: HepG2 Attagene cis-factorial RARE DR5 reporter, mRNA; actives raise or lower the signal. An outline of the steps:
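Read-out: DR5-driven reporter transcript measured by RT-PCR, 6-FAM primer extension, HpaI digest and capillary electrophoresis. Human HepG2 liver cells carry transiently transfected cis-element reporter constructs; dosing lasts 24 h. Gain or loss of signal fitted against DMSO baseline.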

Assay [10] deals with Transcription factor E2F1 (Homo sapiens) (UniProt Q01094). Description: ATG_E2F_CIS: Attagene CIS-FACTORIAL HepG2 Assay for human E2F Transcription Factor 1 (AID 2282935). The following applies: HepG2 Attagene cis-reporter, E2F reporter RNA transcripts; actives raise or lower the signal. An outline of the steps:
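Transient MRTU transfection of HepG2; 24 h compound exposure; RNA → oligo(dT) RT → PCR → FAM label → HpaI cut → CE fluorescence. Gain/loss of signal fit against DMSO.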

Activity calls are given as the source filed them. How the source made its calls: active means hit-call score of the fitted dose curve at least 0.9, where 1 is the maximum; inactive means score below 0.9.

From PubChem BioAssay (EPA / NIEHS) come the findings set out here.

One may read the AC50 as the concentration giving half of the maximal activity seen.

Sequence of Retinoic acid receptor alpha (Homo sapiens) (P10276 whole entry, looked up): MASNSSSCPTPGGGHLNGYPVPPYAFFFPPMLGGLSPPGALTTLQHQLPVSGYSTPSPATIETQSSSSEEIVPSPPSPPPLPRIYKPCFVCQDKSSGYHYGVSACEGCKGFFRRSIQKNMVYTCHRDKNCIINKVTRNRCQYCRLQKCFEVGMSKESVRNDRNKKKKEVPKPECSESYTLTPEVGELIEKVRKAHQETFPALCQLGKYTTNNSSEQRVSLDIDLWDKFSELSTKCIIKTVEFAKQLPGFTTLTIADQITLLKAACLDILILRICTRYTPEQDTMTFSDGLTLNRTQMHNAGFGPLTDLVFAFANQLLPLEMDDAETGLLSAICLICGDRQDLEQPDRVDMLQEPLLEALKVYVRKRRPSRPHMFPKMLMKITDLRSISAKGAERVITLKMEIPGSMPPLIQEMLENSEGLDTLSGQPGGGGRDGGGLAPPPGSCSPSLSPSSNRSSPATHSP
Sequence of Transcription factor E2F1 (Homo sapiens) (Q01094 whole entry, looked up): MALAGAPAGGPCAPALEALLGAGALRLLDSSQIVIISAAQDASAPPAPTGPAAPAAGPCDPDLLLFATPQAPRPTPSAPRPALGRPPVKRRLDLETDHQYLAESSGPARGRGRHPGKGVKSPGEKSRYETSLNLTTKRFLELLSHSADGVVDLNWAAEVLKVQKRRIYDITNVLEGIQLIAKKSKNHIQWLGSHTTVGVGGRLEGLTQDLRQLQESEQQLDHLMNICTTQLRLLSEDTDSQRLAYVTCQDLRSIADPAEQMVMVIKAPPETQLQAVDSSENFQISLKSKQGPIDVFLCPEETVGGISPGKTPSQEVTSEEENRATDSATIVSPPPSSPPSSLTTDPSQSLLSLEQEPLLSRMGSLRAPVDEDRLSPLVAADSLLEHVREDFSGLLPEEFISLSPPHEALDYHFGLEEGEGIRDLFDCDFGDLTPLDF
Sequence of Aryl hydrocarbon receptor (Homo sapiens) (P35869 whole entry, looked up): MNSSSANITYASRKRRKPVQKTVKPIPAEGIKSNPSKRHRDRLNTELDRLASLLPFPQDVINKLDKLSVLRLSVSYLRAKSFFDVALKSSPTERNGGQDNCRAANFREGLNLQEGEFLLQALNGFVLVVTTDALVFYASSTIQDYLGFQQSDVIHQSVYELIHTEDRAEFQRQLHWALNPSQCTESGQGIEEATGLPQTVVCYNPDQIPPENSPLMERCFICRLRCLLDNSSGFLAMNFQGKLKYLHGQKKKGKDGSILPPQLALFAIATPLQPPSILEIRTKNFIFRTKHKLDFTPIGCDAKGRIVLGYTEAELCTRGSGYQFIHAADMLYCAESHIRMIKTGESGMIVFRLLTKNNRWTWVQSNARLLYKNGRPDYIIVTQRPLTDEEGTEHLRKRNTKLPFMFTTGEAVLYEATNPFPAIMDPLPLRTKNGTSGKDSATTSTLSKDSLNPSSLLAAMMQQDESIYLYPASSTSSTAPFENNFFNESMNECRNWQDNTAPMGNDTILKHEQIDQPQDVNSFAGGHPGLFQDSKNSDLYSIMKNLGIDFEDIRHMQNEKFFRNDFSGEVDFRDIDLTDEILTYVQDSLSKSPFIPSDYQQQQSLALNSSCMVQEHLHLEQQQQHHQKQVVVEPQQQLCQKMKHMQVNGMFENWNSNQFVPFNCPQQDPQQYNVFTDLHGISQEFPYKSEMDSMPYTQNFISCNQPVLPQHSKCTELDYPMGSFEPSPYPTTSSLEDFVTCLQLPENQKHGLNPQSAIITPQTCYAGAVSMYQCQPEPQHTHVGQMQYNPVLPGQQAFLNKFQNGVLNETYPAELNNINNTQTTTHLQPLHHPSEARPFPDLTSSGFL

As to `C1=Cc2ccccc2C1`, the outcome in [1], in [2], in assay [3], in assay [4], in assay [6] and in assay [7] was inactive. Besides, the compound was classed as inactive in assay [8], in [9] and in assay [10]. In assay [5], the concentration at half-maximal activity (AC50) was 5.55 µM (active).
Take `c1c[nH]cn1`: the outcome in assay [1], in assay [2], in assay [3], in [4], in assay [5] and in assay [6] was inactive. Also, the call in [7], in [8], in assay [9] and in assay [10] was inactive.
Take `CCCCCCCCCCOS(=O)(=O)O`: the compound was called inactive in [1], in [2], in assay [3], in [5], in assay [6] and in assay [7]. For the same compound, the outcome in assay [8] and in [10] was inactive. Further, the results for the AC50 in assay [4] and in [9] were 67 µM (active) and 61.3 µM (active), respectively.
As to `CC(=O)OCc1ccco1`, the call in assay [1], in assay [2], in assay [3], in [4], in assay [5] and in assay [6] was inactive. For the same compound, the compound was called inactive in assay [7], in assay [8], in [9] and in [10].
`O=C(O)c1cc2ccccc2nc1C(=O)O`: the outcome in [1], in assay [2], in assay [3], in assay [4], in assay [6] and in assay [7] was inactive. In addition, the outcome in [8], in assay [9] and in assay [10] was inactive. Further, the AC50 in assay [5] is 41.1 µM (active).
In the case of `Cc1cc(C)c(C)c(C)c1`, the compound was called inactive in assay [1], in assay [2], in [3], in assay [4], in assay [5] and in [6]. The compound was classed as inactive in assay [7], in [8], in assay [9] and in assay [10].
With `CC(=O)OCC(C)OC(C)=O` (stereo not given), the call in assay [1], in assay [2], in assay [3], in [4], in assay [5] and in [6] was inactive. Besides, the result in assay [7], in [8], in [9] and in assay [10] was inactive.
`Cc1oncc1C(=O)Nc1ccc(C(F)(F)F)cc1`: the outcome in assay [1], in [2], in assay [3], in assay [4], in assay [7] and in assay [9] was inactive. Further, the outcome in assay [10] was inactive. Also, the AC50 in assay [5] was 8.59 µM (active); in assay [6], 100 µM (active); in [8] it was 127 µM (active).
In the case of `CCCCCCCCCCCCCOP(=O)(O)O`, the compound was called inactive in [1], in [2], in assay [3], in [4], in assay [5] and in assay [6]. The result in assay [7], in assay [8], in assay [9] and in assay [10] was inactive.
Consider `CC(C)=CCC[C@H](C)CCO`, for which the call in [1], in assay [2], in assay [3], in assay [4], in assay [5] and in assay [6] was inactive. Also, the compound was called inactive in assay [7], in assay [8], in assay [9] and in assay [10].
Consider `O=C(c1ccccc1)C1CCC1`, for which the result in assay [1], in assay [2], in [3], in assay [4], in assay [5] and in [6] was inactive. The outcome in assay [7], in [8], in assay [9] and in assay [10] was inactive.
For the compound `O=C(O)C(c1ccc(Cl)cc1)c1ccc(Cl)cc1`, the compound was called inactive in [1], in assay [2], in assay [3], in assay [4], in assay [5] and in [6]. For the same compound, the result in assay [7], in [8], in [9] and in assay [10] was inactive.
Consider `c1cc(C(c2ccc(OCC3CO3)cc2)C(c2ccc(OCC3CO3)cc2)c2ccc(OCC3CO3)cc2)ccc1OCC1CO1` (stereo not given), for which the results for the half-maximal activity concentration (AC50) in assay [1], in assay [3] and in assay [4] were 30.7 µM (active), 64.3 µM (active) and 33.1 µM (active), respectively. Besides, the result in [2], in assay [5], in assay [6], in assay [7], in [8] and in assay [9] was inactive. In addition, the compound was classed as inactive in [10].
Regarding `CN1C(=O)N(C)C(O)C1O` (stereo not given), the compound was called inactive in assay [1], in [2], in [3], in assay [4], in [5] and in [6]. The call in assay [7], in assay [8], in assay [9] and in assay [10] was inactive.
Consider `Cc1ccc(C(C)(C)C)cc1`, for which the outcome in assay [1], in assay [2], in [3], in [4], in [5] and in assay [6] was inactive. For the same compound, the result in [7], in assay [8], in [9] and in [10] was inactive.
Turning to `OC1CCCC1`, the compound was called inactive in assay [1], in assay [2], in [3], in assay [4], in assay [5] and in [6]. Besides, the call in [7], in assay [8], in assay [9] and in assay [10] was inactive.
As to `ON(Cc1ccccc1)Cc1ccccc1`, the result in [1], in [2], in [3], in [4], in assay [5] and in [6] was inactive. In addition, the call in assay [7], in assay [8], in assay [9] and in assay [10] was inactive.
Take `CCCCCCCOC(=O)CCC`: the compound was called inactive in [1], in [2], in [3], in assay [4], in assay [5] and in [6]. Also, the compound was classed as inactive in [7], in [8], in assay [9] and in [10].
In the case of `C=CCOCC(O)CCl` (stereo not given), the result in assay [1], in assay [2], in assay [3], in [4], in [5] and in assay [6] was inactive. Also, the compound was called inactive in assay [7], in assay [8], in assay [9] and in assay [10].
In the case of `CCN(CCC#N)c1ccc(N=Nc2c(Cl)cc([N+](=O)[O-])cc2Cl)cc1`, the compound was called inactive in assay [1], in assay [2], in [3], in assay [4], in assay [5] and in [7]. In addition, the outcome in assay [8], in assay [9] and in assay [10] was inactive. Also, the AC50 in assay [6] was 27 µM (active).
